Source: PubChem BioAssay AID489025 (Southern Research Specialized Biocontainment Screening …, 2010)
The whole screen tested about 2,300 compounds, of which about 790 (34%) were called active. How the calls were made is not given here. Some of the results follow. Entries with a potency or affinity are not part of this list.

experiment: THP-1 cell cytotoxicity, dose response, cytotoxicity control for non-replicating M. tuberculosis project (AID 489025); conditions: THP-1 cell viability; series mostly up to 40 µM; viability: at the top concentration

Compound	viability
Nc1ccc2c(c1)oc1ccccc12	101% (inactive)
COc1ccc(N2CCN(CC(=O)NC(=O)NC(C)(C)C)CC2)cc1	96.5% (inactive)
Cc1cc(C)n(C(=O)c2ccc([N+](=O)[O-])cc2[N+](=O)[O-])n1	96% (inactive)
O=C(c1ccc([N+](=O)[O-])cc1[N+](=O)[O-])N1CCc2ccccc21	103% (inactive)
CCC1(O)CC(c2ccccc2)=NN1C(=O)c1ccccc1F (stereo not given)	102% (inactive)
CCOC(=O)C(C)(C)n1nnc(-c2ccc([N+](=O)[O-])cc2)n1	116% (inactive)
CCOC(=O)C1CCN(C(=O)COc2cc(C)c(Br)c(C)c2)CC1	110% (inactive)
O=C(COc1ccccc1)Nc1ccc(Cl)cn1	83.5% (inactive)
FC(F)c1nnc2ccc(Cl)nn12	72.5% (inactive)
O=Cc1coc2ccc3ccccc3c2c1=O	81.1% (inactive)
COC(=O)COc1cccc(NC(=O)c2cccc(C)c2)c1	77.6% (inactive)
COc1ccc(-c2noc(CCC(=O)Nc3cccc(C)c3)n2)cc1	113% (inactive)
CCOC(=O)COc1ccc(C(=O)c2ccccc2)c(O)c1	109% (inactive)
CC(C)c1cc(C(=O)N/N=C/C=C/c2ccccc2)n[nH]1	75.9% (inactive)
COc1ccc(S(=O)(=O)NCc2ccc3c(c2)cc(C)n3C)cc1	95.4% (inactive)
Cc1nnc(N/N=C/c2cccc(OCc3ccc(Cl)c(Cl)c3)c2)n1N	79.3% (inactive)
O=C(OCc1nc2ccccc2s1)c1ccc(Br)o1	115% (inactive)
CCOC(=O)CCCNC(=O)COC(=O)c1cc(Br)c(Br)s1	105% (inactive)
O=C(N/N=C/C(Br)=C/c1ccccc1)c1cnccn1	95.2% (inactive)
CCOc1ccc(-c2ccc(C=O)o2)c([N+](=O)[O-])c1	70.5% (inactive)
C/C(CC(=O)Nc1ccc(N(C)C)cc1)=N\NC(=O)c1ccncc1	107% (inactive)
Cc1cc(Cl)ccc1OC(C)C(=O)Nc1ccc([N+](=O)[O-])cn1 (stereo not given)	79.7% (inactive)
Cc1ccc(C)c(NC(=O)c2cc([N+](=O)[O-])cc([N+](=O)[O-])c2)c1	107% (inactive)
O=C1CC(=O)CC(c2ccccc2)C1	106% (inactive)

Compound	viability
O=C1CC(N2CCC(c3nc4ccccc4o3)CC2)C(=O)N1 (stereo not given)	99.5% (inactive)
O=[N+]([O-])c1ccc(CN2CCN(c3ccc(F)cc3)CC2)o1	106% (inactive)
O=C(NNC(=O)c1cccs1)c1ccc(Br)o1	95.2% (inactive)
COc1cccc(OCC(=O)NNC(=O)c2cccs2)c1	102% (inactive)
O=C(c1cccs1)N1CCN(c2ccc(Cl)cc2)CC1	85% (inactive)
O=[N+]([O-])c1ccc(N2CCN(Cc3ccc([N+](=O)[O-])o3)CC2)cc1	89.6% (inactive)
O=[N+]([O-])c1ccc(CN2CCN(c3ccccc3)CC2)o1	126% (inactive)
CCOC(=O)NC(=O)COC(=O)CCCSc1nc2ccccc2s1	119% (inactive)
O=C(Cc1ccc(F)cc1)Nc1ccc(Cl)cn1	92.7% (inactive)
Cc1ccc2nc(C)c3c(c2c1)SCC3	91.6% (inactive)
COc1ccc(OCC(=O)Nc2ccc(N3CCN(C(=O)c4ccco4)CC3)cc2)cc1	103% (inactive)
Nc1scc(-c2ccncc2)c1Cl	101% (inactive)
CCOC(=O)COc1ccc2c(c1)C(=O)CC(C)(c1cccnc1)O2 (stereo not given)	105% (inactive)
COc1cc(/C=N/Nc2cccc3cccnc23)cc(OC)c1O	104% (inactive)
Oc1cc(NCc2cccnc2)ccc1-c1nc2ccccc2o1	72.7% (inactive)
C/C(O)=C\c1nc2ccccc2oc1=O	70.5% (inactive)
CCc1nnc(N/N=C/c2ccc(N3CCC(C)CC3)c([N+](=O)[O-])c2)n1N	85.3% (inactive)
COc1cc(/C=N/N(C)C)ccc1OC(=O)c1cccs1	95% (inactive)
O=C(COc1ccc2c(c1)CCC2)Nc1ccccn1	99.8% (inactive)
Cc1cccc2c(CC(=O)O)noc12	101% (inactive)
COc1cc(OC)cc(-c2nc3ccccc3c(=O)o2)c1	102% (inactive)
COc1ccc(/C=C/c2nc3ccccc3c(=O)o2)cc1	80.8% (inactive)
O=C(C/C=N\OCc1ccc([N+](=O)[O-])cc1)Nc1ccc(Cl)cc1	101% (inactive)
O=C(COC(=O)CC1CCCC1)Nc1ccc(OC(F)F)cc1	130% (inactive)

Compound	viability
COCCCNC(=O)COC(=O)c1ccc(-c2nc3ccccc3s2)s1	93.4% (inactive)
CC(C)Cn1c(N)c(C(=O)COC(=O)c2ccc([N+](=O)[O-])o2)c(=O)n(C)c1=O	94.1% (inactive)
CCc1ccc(C(=O)COC(=O)c2ccc(Cl)nc2)cc1	95.8% (inactive)
Oc1oc(-c2ccco2)nc1C=Nc1cccc(Cl)c1	99.7% (inactive)
CCCCCn1nnc2c(=O)oc3ccccc3c21	97.3% (inactive)
CCOc1ccc(OCC(=O)OCc2cc(=O)n3cc(Br)ccc3n2)cc1	97.9% (inactive)
CCOC(=O)c1nc2sc3c(c2c(=O)[nH]1)CCC(C)C3 (stereo not given)	87.8% (inactive)
Nc1nonc1C(=O)NCCN=Cc1cc(Cc2ccccc2)cc(Br)c1O	96.6% (inactive)
COc1cccc(COC(=O)CCNC(=O)c2ccc(Cl)cc2)c1OC	112% (inactive)
COc1ccccc1C(c1nnnn1Cc1ccccc1)N1CCC(C(N)=O)CC1 (stereo not given)	104% (inactive)
CCCCNC(=O)N1CCc2ccccc2C1	120% (inactive)
C/C(=N\NC(=O)c1ccc([N+](=O)[O-])c(C)c1)c1ccccc1Cl	88.1% (inactive)
COc1ccc(N=N/C(=C\O)C(=O)c2ccco2)cc1	106% (inactive)
Cc1ccc(C(=O)O/N=C(\N)c2cccc([N+](=O)[O-])c2)cc1	98.6% (inactive)
CCOC(=O)c1cc(-c2c(Cl)cccc2Cl)no1	94.5% (inactive)
O=C(OCCCOC(=O)c1ccc([N+](=O)[O-])o1)c1ccc([N+](=O)[O-])o1	99.9% (inactive)
Cc1[nH]c2ccccc2c1C(=O)C(C)OC(=O)c1ccc([N+](=O)[O-])o1 (stereo not given)	81.2% (inactive)
O=C(Nc1nccs1)c1cc2cc(Cl)ccc2oc1=O	87.5% (inactive)
N=c1oc2ccccc2cc1C(=O)NC1CCCCCC1	108% (inactive)
CCOC(=O)c1cn(Cc2cccc(Cl)c2)nn1	106% (inactive)
O=C(COC(=O)c1cccc(C(F)(F)F)c1)NCc1ccccc1	117% (inactive)
CSc1ccccc1NC(=O)c1cc(C(C)C)on1	101% (inactive)
CCCCNS(=O)(=O)c1ccc(OCC(=O)OC)cc1	89.7% (inactive)
O=c1oc(/C=C/c2ccc([N+](=O)[O-])s2)nc2ccccc12	83.4% (inactive)

Compound	viability
C=C(C)C1Cc2cc3ccc(=O)oc3cc2O1 (stereo not given)	85.2% (inactive)
C/C(=N\NC(=O)c1nn(C)cc1Cl)c1ccncc1	107% (inactive)
CCOc1ccc(-c2cc(CCCC(=O)NCCC(C)C)no2)cc1	103% (inactive)
O=c1c(=Nc2ccccc2O)c(=O)c2ccccc12	105% (inactive)
O=C(O)c1[nH]c(=O)[nH]c(=O)c1F	80.6% (inactive)
CCOC(=O)CN1NC2(CCC(C)CC2)NC1=S (stereo not given)	86.5% (inactive)
CCc1cc(C(c2ccncc2)N2CCN(C)CC2)c(NC(=O)c2ccccc2)s1 (stereo not given)	106% (inactive)
Cc1ccc(C(=O)Oc2cccc(-n3cnnn3)c2)cc1	87.2% (inactive)
CCc1ccc(NC(=O)C(=O)NNC(=O)c2cccc(OC)c2)cc1	77.2% (inactive)
COC(=O)COc1ccc(-c2ccc(F)cc2)cc1C=O	87.1% (inactive)
Cc1ccc(CCC(=O)Nc2cc(Cl)ccc2Cl)o1	95.1% (inactive)
COc1ccc(/C=N/NC(=O)C(=O)NCc2cccnc2)cc1OC	117% (inactive)
O=[N+]([O-])c1ccc(/C=N/NS(=O)(=O)c2ccc(Cl)cc2)o1	90% (inactive)
Cc1ccc(OCC(=O)N/N=C/c2ccc([N+](=O)[O-])o2)cc1	100% (inactive)
Cc1ccc(CCC(=O)Nc2ccc([N+](=O)[O-])cc2)o1	106% (inactive)
Cc1ncsc1CCOC(=O)c1ccc([N+](=O)[O-])cc1	88.5% (inactive)
Oc1ccc(Br)cc1-c1ccn[nH]1	94.1% (inactive)
CCCCNC(=O)COC(=O)c1cc(F)c(F)cc1Cl	125% (inactive)
C=Cc1cccc(NC(=O)COc2ccccc2)c1	90.2% (inactive)
Cc1nn(-c2ccccc2)nc1C(=O)c1c(C)[nH]n(-c2ccccc2)c1=O	84.6% (inactive)
CCC(C)c1ccc(O)c(/C=N/O)c1 (stereo not given)	94.4% (inactive)
O=[N+]([O-])c1cc2oc3c(c2c(C=NCc2ccccc2)c1O)CCCC3	118% (inactive)
O=C(N/N=C/C=C/c1ccco1)c1ccncc1	96.7% (inactive)
Nc1ccc(C(=O)N/N=C\C=C\c2ccc([N+](=O)[O-])cc2)cc1	118% (inactive)

Compound	viability
O=C(COC(=O)CCC(=O)c1ccc(F)cc1)Nc1ccc(F)cc1F	110% (inactive)
COc1cccc(OC(=O)c2cc3ccccc3oc2=O)c1	101% (inactive)
CCC(=O)N1CCN(c2cc3c(cc2F)c(=O)c(C(=O)O)cn3CC)CC1	119% (inactive)
CC(C)OC(=O)CCCCCN1C(=O)CSC1=S	106% (inactive)
O=C(OCC#CCSc1nnc(-c2ccccc2)o1)c1ccco1	91.4% (inactive)
COC(=O)CCCCCN1C(=O)/C(=C\c2ccncc2)SC1=S	75.8% (inactive)
Cc1ccc(C(=O)c2cncc(Br)c2)cc1	86.4% (inactive)
CCCCN1C(=O)C2(NNc3ccccc3O2)c2ccccc21 (stereo not given)	77.2% (inactive)
COC(=O)COc1ccc2c(=O)c(Oc3ccccc3)c(C)oc2c1	113% (inactive)
O=C(NCC1CCCCC1)c1ccc([N+](=O)[O-])cc1	112% (inactive)
NC(N)=N/N=C/c1cc([N+](=O)[O-])ccc1O	119% (inactive)
O=C(C/C=N\OCc1ccc([N+](=O)[O-])cc1)Nc1ccc(Br)cc1	91.5% (inactive)
O=C(NNc1ccc([N+](=O)[O-])cc1)C1CC2CCCC(C1)C2=O (stereo not given)	124% (inactive)
CCCC(=O)Nc1cccc(-c2nc3ccccc3c(=O)o2)c1	110% (inactive)
C#CCOc1coc(COC(=O)c2ccccc2)cc1=O	93.3% (inactive)
CC1C/C(=N/N2C(=O)CSC2=S)CC(C)(C)C1 (stereo not given)	127% (inactive)
CCCCCCC1CC(C)(C(=O)CNc2nncs2)OC1=O (stereo not given)	115% (inactive)
CC1=NN(C(=O)c2csc(C)c2C)C(O)(C(F)(F)F)C1 (stereo not given)	90.6% (inactive)
Nc1cccn2c(-c3ccc(Cl)cc3)cnc12	89.2% (inactive)
Cc1ccc(C(=O)Nc2nccs2)cc1	78.5% (inactive)
CCN1CCN(C(=O)CN(Cc2ccccc2)S(C)(=O)=O)CC1	85.7% (inactive)
C/C(=N\NC(=O)c1cc([N+](=O)[O-])cc([N+](=O)[O-])c1)c1ccco1	93% (inactive)
CC(C)c1ccc(C2=C(O)c3ccccc3C(=O)C2=O)cc1	112% (inactive)
N#CC1=C(N)Oc2n[nH]c(-c3cccnc3)c2C1c1ccc([N+](=O)[O-])o1 (stereo not given)	114% (inactive)
